HEK293 tox: qHTS of GLP-1 Receptor Inverse Agonists: Cytotox Screen; HEK293 cAMP-luciferase reporter cells, luminescence, 24 h; Potency, µM (top dose mostly 38.3 µM), inactives show top-dose activity change, negative = inhibition, actives largely listed as inhibitors; actives 0.13% (n = 410,000); AID 624418, 2012;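 further: loss of luciferase light is scored as toxicity; potency means the concentration at half of the fitted maximal effect; on the % scale 0 is the no-effect control and ±100 the full control effect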
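1536-well qHTS counterscreen of the MLSMR; 200 cells/uL, 12 h pre-incubation, 23 nL cpd, 24 h at 37 deg C 5% CO2, luciferase detection reagent, 12 min RT, luminescence. Inhibition = undesired.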
DRD3 agonist: qHTS of D3 Dopamine Receptor Agonist: qHTS. AID 652048, 2013. actives 0.58% (n = 410,000). D3R DiscoveRx beta-arrestin cells, luminescence, 90 min. max activation, %. D(3) dopamine receptor (Homo sapiens), P35462; in the data active means max activation above about 30%; further: 0% is about no effect
Target sequence (P35462 whole entry, looked up): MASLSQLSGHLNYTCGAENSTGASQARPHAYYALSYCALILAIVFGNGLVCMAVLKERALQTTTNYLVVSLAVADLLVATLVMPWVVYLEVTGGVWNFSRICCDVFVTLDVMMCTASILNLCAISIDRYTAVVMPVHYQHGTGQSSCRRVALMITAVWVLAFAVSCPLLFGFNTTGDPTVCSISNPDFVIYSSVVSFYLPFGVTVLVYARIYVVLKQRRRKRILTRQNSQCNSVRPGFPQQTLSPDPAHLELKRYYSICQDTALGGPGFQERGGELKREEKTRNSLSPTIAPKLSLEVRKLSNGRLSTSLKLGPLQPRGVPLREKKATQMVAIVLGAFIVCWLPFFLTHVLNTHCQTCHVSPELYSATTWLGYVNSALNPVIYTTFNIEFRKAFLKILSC
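Agonist mode: compounds and dopamine controls were applied to plated cells for 90 min at 37 degrees C after an overnight attachment at 1500 cells/well. Luminescent read-out followed 30 - 60 minutes at room temperature with DiscoveRx detection reagent.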
GLP1R ag: qHTS of GLP-1 Receptor Agonists. AID 624172, 2012. Potency, µM (top dose mostly 45.6 µM), without a hit: top-dose activation, usual class: activators. actives 0.007% (n = 380,000). HEK293 GLP-1R CRE-luciferase, luminescence, 4-6 h; cells express a hypersensitive GLP-1R form; further: potency means the concentration at half of the fitted maximal effect; % of control where 0% means no effect
ClpP mod: qHTS Assay for Activators of ClpP. actives 1.9% (n = 340,000). AID 651965, 2013. purified B. subtilis ClpP, FRET peptide cleavage, 20 min. Potency, µM (series often up to 57.5 µM), for the others: top-dose activity change, negative = active. ATP-dependent Clp protease proteolytic subunit (Bacillus subtilis (strain 168)), P80244; active means well fitted falling curve with a large enough effect; inconclusive means small, poorly fitted or top-dose-only effect; inactive means no such curve, though single readings can be large or run the other way; further: potency means the concentration at half of the fitted maximal effect; the source files actives as falling curves though it sought activators and does not explain the sign; nearly all actives have a fitted effect of over 65% in size
Target sequence (P80244 whole entry, looked up): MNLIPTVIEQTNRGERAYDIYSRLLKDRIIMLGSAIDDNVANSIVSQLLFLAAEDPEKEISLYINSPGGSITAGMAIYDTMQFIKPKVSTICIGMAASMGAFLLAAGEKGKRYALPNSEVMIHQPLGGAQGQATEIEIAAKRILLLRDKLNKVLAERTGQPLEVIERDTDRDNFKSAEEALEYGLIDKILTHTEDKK
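Purified B. subtilis ClpP, 10 microg/mL final in Tris/HCl pH8 with KCl, BSA, glycerol and Tween-20, cleaved an Abz/nitrotyrosine-quenched decapeptide. Fluorescence (ex 320, em 430) was read at 0 and 20 min at room temperature. Delta was normalized to 5.8 microM ADEP and DMSO/no-enzyme controls.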
GLP1R inv ag: qHTS of GLP-1 Receptor Inverse Agonists (Inhibition Mode) | HEK293 GLP-1R CRE-luciferase, luminescence, 24 h; GLP-1R form is constitutively active | Glucagon-like peptide 1 receptor (Homo sapiens), P43220 | actives 1.6% (n = 410,000) | Potency, µM (titrated, usually from 38.3 µM), for the others: at the top dose activity change, negative = inhibition, hits mostly inhibitors | AID 624417, 2012; further: potency means the concentration at half of the fitted maximal effect; on the % scale 0 is the no-effect control and ±100 the full control effect; nearly all actives have a fitted effect of over 55% in size
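Inverse agonism was detected as reduced cAMP-driven luciferase luminescence after 24 h compound treatment. The cells were HEK293 clones expressing constitutively active human GLP-1R with the reporter. Reporter-only and GPR119 cell lines served as counterscreen controls.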
D3 antag: qHTS of D3 Dopamine Receptor Antagonist: qHTS | actives 2.5% (n = 360,000) | D3R cells, DiscoveRx beta-arrestin luminescence, antagonist mode; stronger effect = lower value | AID 652054, 2013 | max response, negative = inhibition, %; in the data active means max response below about -50%; inconclusive means no clear call, values can overlap the other calls; further: on the % scale 0 is the no-effect control and ±100 the full control effect
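Cells plated overnight at 1500 cells/well, then exposed to library compounds with dopamine controls for 90 minutes at 37 degrees C. DiscoveRx reagent added for 30–60 minutes at room temperature; luminescence read, quantitative HTS format.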
Active calls of the source: *; ? = inconclusive; / = no result shown; [ ] = dose if it differs, or a comment. Sampled rows, rich in hits. Any-hit rate of the full collection: about 5.7%. Unless noted, the call rests on the fitted dose curve; in most records, active means well fitted curve in the direction sought with a large enough effect; inconclusive means small, poorly fitted or top-dose-only effect, or another doubt; inactive means no such curve, though single readings can be large; an effect the other way counts as inactive or inconclusive.

SMILES	HEK293 tox	DRD3 agonist	GLP1R ag	ClpP mod	GLP1R inv ag	D3 antag
Cc1ccc(CNC(=O)c2ccc(CS(=O)(=O)Cc3ccc(F)cc3)o2)cc1	-19.1%	-4.6	/	0.1%	-19.8%	/
CCS(=O)(=O)c1ncc(Cl)c(C(=O)Nc2ccc(C)cc2)n1	?	-19.9	-14.9%	/	?	-130.4*
CCN(CC)c1cc2c(cc1F)c(=O)c(S(=O)(=O)c1ccc(OC)cc1)cn2CC	-0.3%	4.2	/	-11.0%	10.4%	/
Fc1cccc(-n2ncc3c2ncn2nc(Cc4ccccc4)nc32)c1	-2.1%	2.9	/	-11.9%	6.5%	/
CCN(CC)S(=O)(=O)c1cccc(C(=O)N[C@H](C(=O)NCc2ccc(Cl)cc2)C(C)C)c1	5.1%	-16.3	-2.0%	-3.5%	12.6µM*	0.0
O=C(Nc1ccc(F)cc1F)NC1CCN(Cc2c(F)cccc2Cl)CC1	-1.9%	-8.0	10.4%	/	8.91µM*	-15.6
Nc1ncn(C(=S)Nc2ccccc2)n1	4.47µM*	-7.5	-1.0%	-4.2%	?	?
CCCC1=Nc2cc(C(=O)NCCc3ccccc3)ccc2Sc2ccc(C)cc21	?	-19.6	-6.5%	-1.8%	?	/
CCCCSCCCNC(=O)c1cn(C)c2ccc(S(=O)(=O)N3CCCCCC3)cc2c1=O	-9.3%	-0.4	/	0.5%	10.9%	/
Cc1c(C(=O)N2CCC(C)CC2)c(S(=O)(=O)N(Cc2ccccc2)C(C)(C)C)c(C)n1C	-13.3%	2.7	/	0.3%	-15.9%	/
C=CCn1c(SCC(=O)Nc2ccc3c(c2)OCO3)nnc1-c1ccccc1	9.6%	0.1	7.1%	-2.6%	-7.7%	-0.2
CCCc1c(C(=O)N/N=C(\C)c2ccc(O)cc2)nnn1-c1nonc1N	12.2%	-3.5	-5.2%	3.7%	-3.2%	-9.7
COc1ccc(N2CCN(Cc3cc4c(cc3O)CCC4)CC2)cc1	13.1%	-4.6	-0.9%	-5.1%	-2.2%	-87.3*
CN(C)C(=O)Cn1c(SCC(=O)Nc2ccc3c(c2)OCO3)nc2ccccc21	-13.2%	1.9	-4.7%	15.8µM*	8.3%	0.0
CC1CCCN(C(=O)COc2ccc(-c3ccccc3)cc2)C1 (stereo not given)	-14.0%	-2.2	18.8%	/	11.2µM*	4.1
CN(C)c1c(Br)cc(C=O)cc1Br	/	/	/	0.8%	/	/
Cc1c(Br)c([N+](=O)[O-])nn1CC(=O)NCc1ccco1	-3.6%[1.53 µM]	2.0	-10.8%	35.5µM*	12.5%	-12.4
O=C(CNC(=O)c1cccs1)NCCN1CCN(c2ccccc2F)CC1	5.4%	-11.1	-2.4%	-1.3%	7.8%	-51.5*
CC(C)CCn1cnc2c(oc3nc4c(cc32)CCCC4)c1=O	-8.4%	-12.2	-7.2%	-19.1%	8.91µM*	-15.7
O=C(O)CCCNC(=O)c1cncc(Br)c1	-4.0%	0.6	-7.5%	28.2µM*	2.0%	43.9
Cc1ccc(OCC(O)Cn2c(=N)n(CCN3CCCCC3)c3ccccc32)cc1 (stereo not given)	?	-10.4	-14.6%	-1.7%	?	-63.1*
COc1cc2c(cc1OC(C)=O)C(=O)CCCC2	1.9%	-7.9	2.5%	1.0%	19.8%	0.0
CCOC(=O)c1ccc(N2C(=O)C=CC2=O)cc1	?	3.5	-15.2%	0.4%	0.0%	-81.7*
COc1ccccc1C(NC(=O)C1CCN(CCOc2ccc(Cl)cc2Cl)CC1)c1ccccn1 (stereo not given)	-20.8%	-12.9	-0.6%	0.3%	?	?
COC(=O)[C@]12CCCCC=C1N(Cc1cccc3ccccc13)C(=O)[C@H](CC(=O)N1CCCCC1)C2	-9.1%	-0.2	7.2%	2.6%	?	8.3
SMILES	HEK293 tox	DRD3 agonist	GLP1R ag	ClpP mod	GLP1R inv ag	D3 antag
CCOc1ccc(NC(=O)c2cc(S(=O)(=O)N3CCC(C)CC3)cn2C)cc1	5.9%	-5.5	-0.6%	1.5%	3.0%	/
CCOc1ccc(NC(=O)c2oc3ccccc3c2NC(=O)C(C)Oc2ccccc2)cc1 (stereo not given)	2.3%	19.2	0.1%	?	?	/
O=C(Nc1cccnc1)c1cc2c(ccc3ccccc32)o1	-21.6%	-1.4	0.1%	25.1µM*	0.0%	?
CO/N=C(\C(=O)N[C@@H]1C(=O)N2C(C(=O)[O-])=C(C[n+]3ccc(N)n3CCO)CS[C@H]12)c1csc(N)n1	/	-0.9	/	/	/	/
Cc1cc(C)n(-c2cc(N3CCN(S(=O)(=O)c4ccc5ccccc5c4)CC3)ccc2[N+](=O)[O-])n1	-22.2%	1.4	-1.0%	2.3%	-24.1%	-55.1*
O=C(NCc1ccccc1Cl)c1c2c(nc3ccccc13)C(=O)N(C1CCCCC1)C2	4.5%	-2.5	/	-17.3%	-3.8%	/
CN(Cc1ccccc1)C(=O)c1[nH]cnc1C(=O)NCc1ccc(CNC(=O)OC(C)(C)C)cc1	-2.4%	69.5*	5.1%	0.7%	18.5%	78.1
COC(=O)c1cc2c(ccc3ccccc32)oc1=O	80.0%	1.8	8.4%	3.9%	0.2%	38.1
Cc1cccn2c(=O)c(/C=C(\C#N)C(=O)NC3CCS(=O)(=O)C3)c(N3CCC(C)CC3)nc12 (stereo not given)	14.3%[1.53 µM]	-7.8	21.0%	?	25.5%	10.8
CC(=O)N1CCC2(CC1)NC(=O)N(c1ccccc1)N2	-20.9%	5.0	-1.4%	/	?	3.3
N=c1c2c(-c3ccccc3)c(-c3ccccc3)n(Cc3ccccc3)c2ncn1CCCn1ccnc1	10µM*	-14.8	-56.1%	1.4%	7.94µM*	-17.4
CCNc1nc(C)nc2c1cnn2C	1.0%	-5.0	11.7%	28.2µM*	14.6%	0.0
CC(=O)c1ccc(OCC(=O)Nc2ccccc2N2CCCC2)cc1	-18.5%	3.4	16.4%	-0.6%	-13.1%	12.0
COc1ccccc1NS(=O)(=O)c1cc(NC(=O)c2ccc(NC(C)=O)cc2)ccc1N1CCOCC1	-27.4%	3.6	-2.3%	-1.1%	8.5%	0.0

High-throughput results as filed in PubChem.
